Results as given in PubChem BioAssay AID489042 (NMMLSC, 2010).
The source made the active and inactive calls. No stated cut-off is given here; in the data, active means inhibition score above about 11; inactive means the rest.

experiment: yeast proliferation inhibition, dose response, BY4741, OD595, 24 h (AID 489042); conditions: S. cerevisiae BY4741 growth, stronger effect = higher value

**Q.** Which inhibition score does the source give for `c1ccc2[nH]c3cc4ncnc4cc3nc2c1` here?
**A.** 0 (inactive)

**Q.** With `Cc1cc(C)cc(NC(=O)CN2CCN(c3ccccn3)CC2)c1` as the compound, how does the inhibition score read?
**A.** 0 (inactive)

**Q.** Which inhibition score does the source give for `N#CCc1nn(-c2ccccc2)c2ncnc(N)c12` here?
**A.** 0 (inactive)

**Q.** Which inhibition score does the source give for `C=CCSc1nnc(-c2ccc([N+](=O)[O-])cc2)o1` here?
**A.** 10 (inactive)

**Q.** Which inhibition score does the source give for `O=C(OCc1c(F)cccc1Cl)c1cnc2ccccc2n1` here?
**A.** 0 (inactive)

**Q.** Which inhibition score does the source give for `COc1ccc2nc3ccccc3[n+]([O-])c2c1` here?
**A.** 0 (inactive)

**Q.** With `O=C1c2c(O)ccc(O)c2C(=O)c2c(NCCNCCO)ccc(NCCNCCO)c21` as the compound, how does the inhibition score read?
**A.** 0 (inactive)

**Q.** Which inhibition score does the source give for `[O-][n+]1c2ccccc2[n+]([O-])c2cc(O)ccc21` here?
**A.** 10 (inactive)

**Q.** For `CCCCCNC(=O)C(=O)C1C(=O)Nc2ccccc21` (centres undefined), which inhibition score is on record?
**A.** 10 (inactive)

**Q.** With `O=C(CN1CCN(c2ccccn2)CC1)Nc1ccccc1F` as the compound, how does the inhibition score read?
**A.** 0 (inactive)

**Q.** Which inhibition score does the source give for `CC(C)OC(=O)c1ccc2nc3ccccc3nc2c1` here?
**A.** 10 (inactive)

**Q.** For `O=C(Nc1cccc(Cl)c1)Nc1ccc2nccnc2c1`, which inhibition score is on record?
**A.** 0 (inactive)

**Q.** With `COc1ccc2cc(C3CC(c4ccco4)=NN3S(=O)(=O)c3ccccc3)c(Cl)nc2c1` (centres undefined) as the compound, how does the inhibition score read?
**A.** 0 (inactive)

**Q.** Which inhibition score does the source give for `CC(C)OC(=O)CSc1nnc(-c2ccc(Cl)cc2Cl)o1` here?
**A.** 0 (inactive)

**Q.** Which inhibition score does the source give for `O=C(c1cccc2nc3ccccc3nc12)N1CCOCC1` here?
**A.** 0 (inactive)

**Q.** With `Cc1ccc(-c2nn(C(C)(C)C)c3ncnc(N)c23)cc1` as the compound, how does the inhibition score read?
**A.** 21 (active)

**Q.** Which inhibition score does the source give for `C=CCOn1c(=O)c(-c2cccs2)[n+]([O-])c2ccccc21` here?
**A.** 0 (inactive)

**Q.** With `O=C(/C=C/c1cccs1)NC(=S)NNC(=O)Cc1cccs1` as the compound, how does the inhibition score read?
**A.** 21 (active)

**Q.** With `COc1ccc2c(c1)c1nnc(SC)nc1n2C` as the compound, how does the inhibition score read?
**A.** 21 (active)

**Q.** With `O=C(O)c1cnc2ccccc2n1` as the compound, how does the inhibition score read?
**A.** 0 (inactive)

**Q.** Which inhibition score does the source give for `CCn1c2ccccc2c2n[nH]c(=S)nc21` here?
**A.** 0 (inactive)

**Q.** For `O=C(/C=C/c1ccccc1)NC(=S)NNC(=O)Cc1cccs1`, which inhibition score is on record?
**A.** 21 (active)

**Q.** With `CC(C)CSc1nnc2c3ccccc3n(C)c2n1` as the compound, how does the inhibition score read?
**A.** 0 (inactive)

**Q.** With `COc1ccc2nc3ccccc3nc2c1NC(=O)c1ccccc1Cl` as the compound, how does the inhibition score read?
**A.** 0 (inactive)

**Q.** With `CCN(CC)c1ccc2nc3ccc(N)cc3[n+](-c3ccccc3)c2c1` as the compound, how does the inhibition score read?
**A.** 0 (inactive)

**Q.** Which inhibition score does the source give for `Cc1ccccc1NC(=O)c1cccc2nc3ccccc3nc12` here?
**A.** 0 (inactive)

**Q.** Which inhibition score does the source give for `COc1ccc2nc3cccc(OC)c3nc2c1` here?
**A.** 10 (inactive)

**Q.** Which inhibition score does the source give for `C/C(=N\Nc1ncnc2sc(C)c(C)c12)c1ccccn1` here?
**A.** 21 (active)

**Q.** For `COc1ccc2nc3ccccc3nc2c1N`, which inhibition score is on record?
**A.** 10 (inactive)
